According to PubChem BioAssay (NCI):
The panel holds about 79,000 compounds, 15% with a hit somewhere; the sample as a whole holds those more often. Active and inactive are the calls of the source. No stated cut-off is given here; in the data, active means growth inhibition above about 70%; inactive means the rest.

How the values were obtained:
[1] = NCI Yeast Anticancer Drug Screen. Data for the rad52 strain (AID 147);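 further: 0% = growth of vehicle-treated control cultures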; conditions: S. cerevisiae rad52 mutant growth inhibition, active compounds read high
Outline: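 Screen used a yeast mutant impaired in DNA repair. After compound exposure, growth was measured. Values reflect inhibition compared with vehicle-treated cells.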

[2] = NCI Yeast Anticancer Drug Screen. Data for the wt1 strain (AID 149);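 further: 0% = growth of vehicle-treated wt1 cultures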; conditions: S. cerevisiae wt1 strain (SPY 50644) growth inhibition, active compounds read high
Outline: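 Readout: yeast growth inhibition, normalised to vehicle controls, in the wt1 strain exposed to test compounds.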

[3] = NCI Yeast Anticancer Drug Screen. Data for the rad50EPP+ strain (AID 151);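 further: 0% = growth of vehicle-treated control cultures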; conditions: S. cerevisiae rad50 mutant strain, active compounds read high
Outline: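 Exposing the rad50EPP+ strain to each compound, growth was compared with vehicle-only cultures to give inhibition.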

[4] = NCI Yeast Anticancer Drug Screen. Data for the rad50 strain (AID 155);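 further: 0% = growth of vehicle-only cultures of the same strain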; conditions: S. cerevisiae rad50 strain growth inhibition, active compounds read high
Outline: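 Compounds were tested on a yeast strain with an engineered DNA damage repair alteration; the reported value is growth inhibition normalised to vehicle treatment.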

[5] = NCI Yeast Anticancer Drug Screen. Data for the mec2-1 strain (AID 157); conditions: S. cerevisiae mec2-1 strain, active compounds read high
Outline: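 Readout is yeast growth inhibition, normalised to vehicle-treated controls, in the mec2-1 strain exposed to compound.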

[6] = NCI Yeast Anticancer Drug Screen. Data for the rad14 strain (AID 159);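 further: 0% = growth of vehicle-treated control cultures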; conditions: S. cerevisiae rad14 strain growth inhibition, active compounds read high
Outline: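 Compound-treated yeast with a defined DNA-repair lesion; growth inhibition normalised to vehicle-treated cultures.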

[7] = NCI Yeast Anticancer Drug Screen. Data for the sgs1 mgt1 strain (AID 161);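 further: 0% = growth of cultures given vehicle only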; conditions: S. cerevisiae sgs1 mgt1 strain, active compounds read high
Outline: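 Compounds are added to genetically altered yeast, and growth is compared with cultures given vehicle alone to give percent inhibition.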

[8] = NCI Yeast Anticancer Drug Screen. Data for the CLN2oe strain (AID 163);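 further: 0% = growth of vehicle-only control cultures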; conditions: S. cerevisiae CLN2oe strain, active compounds read high
Outline: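 Values reflect how much compound exposure reduced yeast growth, referenced to vehicle-exposed cells. Assay organism is a strain with a defined genetic change affecting cell-cycle control.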

[9] = NCI Yeast Anticancer Drug Screen. Data for the cln2 rad14 strain (AID 165);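 further: 0% = growth equal to vehicle treated cultures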; conditions: S. cerevisiae cln2 rad14 strain, active compounds read high
Outline: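 Relative to vehicle controls, growth inhibition of compound-treated cln2 rad14 yeast was recorded.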

[10] = NCI Yeast Anticancer Drug Screen. Data for the bub3 strain (AID 167); conditions: S. cerevisiae bub3 mutant strain, active compounds read high
Outline: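 Growth of a checkpoint-deficient yeast mutant is measured after compound exposure. Values represent inhibition relative to vehicle.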

[11] = NCI Yeast Anticancer Drug Screen. Data for the wt2 strain (AID 169);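 further: 0% = growth of vehicle-treated yeast cultures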; conditions: S. cerevisiae wt2 strain growth inhibition, active compounds read high
Outline: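 Values express reduction in yeast growth under compound treatment, referenced to vehicle-treated cells.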

[12] = NCI Yeast Anticancer Drug Screen. Data for the mlh1 strain (AID 171);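 further: 0% = growth of vehicle-treated control cultures of the same strain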; conditions: S. cerevisiae mlh1 strain growth inhibition, active compounds read high
Outline: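 Steps: expose the defined-mutant yeast strain to compound; expose a parallel culture to vehicle; measure growth; express compound effect as inhibition relative to the vehicle culture.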

[13] = NCI Yeast Anticancer Drug Screen. Data for the sgs1 strain (AID 173);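 further: 0% = growth of vehicle-only control cultures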; conditions: S. cerevisiae sgs1 mutant, active compounds read high
Outline: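 Treat defined-mutant yeast with compound; measure growth; calculate inhibition relative to vehicle-treated cells.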

[14] = NCI Yeast Anticancer Drug Screen. Data for the mlh1 rad18 strain (AID 175); conditions: S. cerevisiae mlh1 rad18 strain growth inhibition, active compounds read high
Outline: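 Test agents were incubated with a yeast strain of defined genotype (DNA damage repair defect). Inhibition of growth was derived by comparison with vehicle-exposed cultures.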

[15] = NCI Yeast Anticancer Drug Screen. Data for the rad18 strain (AID 177); conditions: S. cerevisiae rad18 mutant growth inhibition, active compounds read high
Outline: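 A genetically defined yeast mutant impaired in DNA damage repair was treated with test compounds, then its growth was measured against cultures receiving vehicle alone.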

[16] = NCI Yeast Anticancer Drug Screen. Data for the mgt1 strain (AID 153); conditions: S. cerevisiae mgt1 mutant growth inhibition, active compounds read high
Outline: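 Genetically defined yeast (mgt1) treated with compound; inhibition of growth expressed against vehicle-treated controls.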

[17] = at 5.0 µM (retest, dose inferred, filed as 0.5)
[18] = at 50.0 µM (retest, dose inferred, filed as 5.0)

Measured: growth inhibition

Nc1ccc2c(c1)C(=O)c1ccc(F)cc1-2
active: [4]; [18] 71% | [4]; at 50.0 µM 81.4% | [14]; [18] 78%
inactive: [1]; at 1.2 µM 13% | [1]; at 3.7 µM 24% | [1]; at 11.0 µM 43% | [1]; at 33.0 µM 47% | [1]; at 100.0 µM 53% | [2]; at 1.2 µM 1% | [2]; at 3.7 µM 2% | [2]; at 11.0 µM 9% | [2]; at 33.0 µM 14% | [2]; at 100.0 µM 16% | [3]; at 1.2 µM 13% | [3]; at 3.7 µM 28% | [3]; at 11.0 µM 46% | [3]; at 33.0 µM 59% | [3]; at 100.0 µM 60% | [4]; at 1.2 µM 16% | [4]; at 3.7 µM 36% | [4]; [17] 5% | [4]; at 11.0 µM 55% | [4]; at 33.0 µM 61% | [4]; at 100.0 µM 51% | [5]; at 1.2 µM 4% | [5]; at 3.7 µM 10% | [5]; [17] -2% | [5]; at 11.0 µM 11% | [5]; at 33.0 µM 13% | [5]; [18] 30% | [5]; at 50.0 µM 19.6% | [5]; at 100.0 µM 22% | [6]; at 1.2 µM 6% | [6]; at 3.7 µM 13% | [6]; at 11.0 µM 15% | [6]; at 33.0 µM 18% | [6]; at 100.0 µM 22% | [7]; [17] -6% | [7]; [18] 32% | [7]; at 50.0 µM 9.55% | [8]; at 1.2 µM 5% | [8]; at 3.7 µM 7% | [8]; at 11.0 µM 11% | [8]; at 33.0 µM 20% | [8]; at 100.0 µM 16% | [9]; [17] 5% | [9]; [18] 8% | [9]; at 50.0 µM 5.25% | [10]; at 1.2 µM 2% | [10]; at 3.7 µM 6% | [10]; [17] -13% | [10]; at 11.0 µM 12% | [10]; at 33.0 µM 12% | [10]; [18] 35% | [10]; at 50.0 µM 20% | [10]; at 100.0 µM 20% | [11]; at 1.2 µM 1% | [11]; at 3.7 µM 3% | [11]; at 11.0 µM 7% | [11]; at 33.0 µM 11% | [11]; at 100.0 µM 12% | [12]; at 1.2 µM 3% | [12]; at 3.7 µM 13% | [12]; at 11.0 µM 14% | [12]; at 33.0 µM 13% | [12]; at 100.0 µM 22% | [13]; at 1.2 µM -4% | [13]; at 3.7 µM -4% | [13]; at 11.0 µM 0% | [13]; at 33.0 µM 2% | [13]; at 100.0 µM 4% | [14]; [17] 15% | [14]; at 50.0 µM 33.2% | [15]; at 1.2 µM 0% | [15]; at 3.7 µM 6% | [15]; at 11.0 µM 26% | [15]; at 33.0 µM 35% | [15]; at 100.0 µM 14%

CCC(=O)c1cc(C(=O)C(=S)SC)cc(C(=O)C(=S)SC)c1
inactive: [1]; at 1.2 µM 1% | [1]; at 3.7 µM 57% | [2]; at 1.2 µM -2% | [2]; at 3.7 µM 17% | [3]; at 1.2 µM 3% | [3]; at 3.7 µM 50% | [16]; at 1.2 µM -12% | [16]; at 3.7 µM 51% | [4]; at 1.2 µM 1% | [4]; at 3.7 µM 43% | [4]; [17] 30% | [5]; at 1.2 µM -9% | [5]; at 3.7 µM 36%
active: [1]; at 11.0 µM 97% | [1]; at 33.0 µM 97% | [1]; at 100.0 µM 90% | [2]; at 11.0 µM 93% | [2]; at 33.0 µM 98% | [2]; at 100.0 µM 96% | [3]; at 11.0 µM 86% | [3]; at 33.0 µM 96% | [3]; at 100.0 µM 93% | [16]; at 11.0 µM 99% | [16]; at 33.0 µM 98% | [16]; at 100.0 µM 95% | [4]; at 11.0 µM 96% | [4]; at 33.0 µM 97% | [4]; [18] 96% | [4]; at 50.0 µM 85.4% | [4]; at 100.0 µM 89%
